From PubChem
Compounds with a hit are over-represented: about 21% of the library has one in this group of screens.
Shiga inhibitor: A qHTS for Small Molecule Inhibitors of Shiga Toxin; inhibition, % at 38.7 µM; actives 9.2% (n = 290,000); AID 2315, 2010; Vero cells, Shiga toxin protein synthesis inhibition reporter; in the data active = inhibition mostly above about 28%, no sharp cut-off; inactive = mostly below about 43%; also: 0% is about no effect
Cycloheximide cs: Cycloheximide Counterscreen for Small Molecule Inhibitors of Shiga Toxin; max response, %; AID 2314, 2010; actives 12% (n = 300,000); cell reporter, cycloheximide protein synthesis inhibition counterscreen; in the data active = max response mostly above about 13%, no sharp cut-off; inactive = mostly below about 14%; also: read at 38.3 µM for the half of the compounds with a filed dose; 0% is about no effect
Pf growth 48h: Primary qHTS for delayed death inhibitors of the malarial parasite plastid, 48 hour incubation; P. falciparum luciferase growth in erythrocytes, 48 h; Potency, µM (titrated, usually from 28.7 µM), for the others: top-dose activity change, negative = inhibition, actives largely listed as inhibitors; actives 5.9% (n = 310,000); AID 504832, 2011; also: potency is read from the fitted curve at half-maximal effect; % is scaled to controls: 0 for no effect and ±100 for the full control effect
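Growth was read as firefly luciferase luminescence after a 48 h, 37 C, 5% CO2 exposure of compounds to reporter-bearing P. falciparum cultures (0.1% parasitemia, 2% hematocrit final) in Albumax-supplemented RPMI 1640.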
NS1 inh: qHTS Assay for Inhibitors of Influenza NS1 Protein Function; actives 0.4% (n = 270,000); AID 2326, 2010; Potency, µM (series often up to 46.1 µM), for inactives: top-dose activity, positive = more growth; calls by dose curve; also: potency is read from the fitted curve at half-maximal effect; actives are rising curves; nearly all actives have a fitted effect of over 50% in size
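S. cerevisiae expressing influenza A NS1, grown in glucose, washed, then diluted 1:100 into pH 6.0 -URA galactose medium with 23 nl compound. Growth recovery read as OD600; NS1-free strain serves as control.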
Pf growth 96h: Primary qHTS for delayed death inhibitors of the malarial parasite plastid, 96 hour incubation; Potency, µM (series often up to 28.7 µM), for inactives: at the highest dose activity change, negative = inhibition, hits mostly inhibitors; actives 6.9% (n = 320,000); P. falciparum luciferase reporter growth, 96 h; also: potency is read from the fitted curve at half-maximal effect; % is scaled to controls: 0 for no effect and ±100 for the full control effect
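Cell-based qHTS: luciferase-tagged P. falciparum in erythrocytes (2% hematocrit, 0.05% parasitemia final) incubated with compounds for 96 hours, 37 C, 5% CO2; luciferase detection reagent then added and luminescence measured.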
Numbers without * were called inactive; i = inactive; ? = inconclusive; . = no result given; [ ] = another dose, or the depositor's remark. Unless noted, calls follow the shape of the dose curve; as a rule, active = well fitted inhibition curve with a large enough effect; inconclusive = small, poorly fitted or top-dose-only effect, or another doubt; inactive = no such curve, though single readings can be large or run the other way.

SMILES | Shiga inhibitor | Cycloheximide cs | Pf growth 48h | NS1 inh | Pf growth 96h
Nc1c(C(=O)Nc2ccc(Br)cc2)sc2nc(-c3ccncc3)ccc12 | 18 | 17 | . | . | .
Cc1ccc(C(=O)CCNc2ccc(Cl)cc2)o1 | 31 | 17* | . | -13% | 10µM*
O=C(Cc1ccc(Cl)cc1)NCC(=O)N1CCCCC1 | -7 | 12 | 31% | 1% | -2%
CCOCCCNC(=O)C(NC(=O)c1cnccn1)c1ccc(C)cc1 (stereo unspecified) | 15 | -4 | 21% | 5% | ?
O=C(COC(=O)COc1cccc2ccccc12)NCC(F)(F)F | 4 | 1 | -11% | . | 18%
CC(=O)Nc1ccc2c(c1)OCO2 | 17 | 9 | 1% | . | 1%
O=C(Nc1ccc2c(c1)OCO2)c1ccc(CN2CCOCC2)cc1 | 60* | 40* | 35% | 11% | 0%
COc1ccc(-c2nc3ccccc3s2)cc1 | 18 | 16* | 95% | -8% | 22%
O=C(O)c1ccc(/C=C2/SC(=S)N(Cc3ccccc3)C2=O)cc1 | -11 | -2 | 1% | 7% | 19%
CN(c1ccc([N+](=O)[O-])cc1C(N)=O)C1CCCCC1 | -13 | -6 | 7% | -2% | ?
COc1cc(C(=O)N2CCC(NC(=O)C(Cc3ccccc3)NC(C)=O)CC2)cc(OC)c1OC (stereo unspecified) | 42 | -1 | ? | -4% | 12µM*
CC(C)(C)C(=O)CSc1ncnc2c1cnn2-c1ccccc1 | 62* | 43* | 223% | -3% | 29%
Cc1ccc(N(CC(=O)NCc2ccc(F)cc2)S(=O)(=O)c2cccs2)cc1 | -10 | 6 | . | -1% | 4.7µM*
CCCC(=O)c1cc2c(cc1NC(=O)c1ccccc1F)OCCO2 | 37 | 13 | ? | . | 12µM*
COc1cc(OC)c(/C=N/NC(=O)COc2cccc3cccnc23)c(OC)c1 | 15 | -3 | -7% | -3% | ?
CCc1ccc(NC(=S)N2CCCCCCC2)cc1 | 68* | 56* | 127% | . | 116%
C=CCN(C(=O)c1oc2c(Cl)cc(C)cc2c1C)C1CCS(=O)(=O)C1 (stereo unspecified) | 60* | 60* | 12% | -35% | -12%
COc1ccc(C2=NN(c3nc(-c4ccc(CNC(C)=O)cc4)cs3)C(c3ccco3)C2)cc1 (stereo unspecified) | 23 | 16 | 3.7µM* | 16% | ?
CN(C)c1ccc(NC(=O)CN2CCC(N3CCCCC3)CC2)cc1 | 8 | -2 | . | 9% | 38%
COc1ccc(C)cc1NC(=O)c1cc2ccccc2o1 | 42 | 40 | ? | ? | 14%
COc1ccc(C(C)=O)cc1CC(C(=O)c1ccccc1)N(C)C (stereo unspecified) | 5 | 22* | 13% | -1% | 38%
N#CCc1ccc(NC(=O)c2cc(S(=O)(=O)N3CCOCC3)ccc2Cl)cc1 | -8 | -3 | ? | 4% | 51%
O=[N+]([O-])c1ccc(C2CCCC/C2=N/OCc2ccccc2F)c([N+](=O)[O-])c1 (stereo unspecified) | -1 | 1 | ? | 6% | ?
Cc1ccc(C(OCC(O)CN2CCCCC2CO)c2ccccc2)cc1 (stereo unspecified) | -7 | -2 | ? | 3% | 1.7µM*
C/C(=C\C(=O)c1ccc(Cl)s1)N(C)C | 11 | 12 | 8% | 0% | 41%
SMILES | Shiga inhibitor | Cycloheximide cs | Pf growth 48h | NS1 inh | Pf growth 96h
Cc1ccc(SCC(=O)OCC(=O)NC(C)c2ccc(Br)cc2)cc1 (stereo unspecified) | -10 | 3 | 19% | . | ?
CCN(CC)c1ccc(/C=C/c2cc(-c3ccccc3)c3ccccc3n2)cc1 | 24 | 16* | ? | 14% | 12µM*
CCOc1ccccc1Nc1nc(-c2sc(NC(=O)c3ccc([N+](=O)[O-])cc3)nc2C)cs1 | 44 | 6 | 3.3µM* | 16% | ?
Cc1ccc(S(=O)(=O)N2CCOC23CCN(S(=O)(=O)c2c(C)cc(C)cc2C)CC3)cc1 | . | . | ? | . | 4.7µM*
C=CCCC(=O)Nc1nc(C)c(-c2csc(Nc3ccccc3OC)n2)s1 | -11 | -2 | 9.3µM* | 1% | 17µM*
OC(CNCc1ccccc1)c1ccccc1 (stereo unspecified) | 1 | 1 | 9.3µM* | 1% | ?
COc1ccc(S(=O)(=O)N2CCN(C(c3ccccc3)c3ccccc3)CC2)cc1NC(C)=O | -28 | 1 | ? | 3% | ?
C=CCn1cc(C(=O)NCCOC)c(=O)c2cc(S(=O)(=O)N3CCCCCC3)ccc21 | -3 | -2 | ? | 6% | ?
CCCNC(=O)c1cc(-c2ccc(OC)cc2)n(CCCOC)c1C | -13 | -1 | 2.1µM* | -24% | 39%
CCOC(=O)C(NC(C)=O)C(=O)Nc1ccc(C)cc1C (stereo unspecified) | 18 | -3 | 3% | 4% | 31%
CCOC(=O)N1CCC(NC(=O)C2CCCCN2S(=O)(=O)c2ccc(F)cc2)CC1 (stereo unspecified) | 2 | -4 | . | ? | 1µM*
CC1=C(Cl)C2=NS(=O)(=O)CCN2C=C1Cl | -11 | 0 | 11% | . | 0%
Cc1ccc(NC(=O)CN(c2ccccc2)S(=O)(=O)N(C)C)cc1C | 8 | 2 | -21% | 0% | -7%
Cc1ccccc1-n1c(C)cc(/C=C(\C#N)C(=O)NCC2CCCO2)c1C (stereo unspecified) | 123* | 65* | -77% | -8% | 8.3µM*
O=C(Nc1ccccc1NC(=O)c1ccc(F)cc1)c1ccc(F)cc1 | -3 | -4 | -12%[0.00184 µM] | 7% | ?
COc1ccccc1N(C(=O)CCl)c1cn(C(C)=O)c2ccccc12 | 17 | 11 | ? | 3% | ?
Cc1ccc(NC(=O)C(=O)N2CCCC2)cc1Cl | 116* | 39* | 97% | 18% | 40%
CS(=O)(=O)c1ccc2c(c1)sc1nc(=O)c(/C=C3/C=CC(=O)C(O)=C3)c(N)n12 | 41* | 20* | 16% | 7% | ?
O=C(Nc1cccc(S(=O)(=O)N2CCCC2)c1)c1ccc2ccccc2n1 | -2 | 5 | ? | 1% | ?
CCOC(=O)Nc1sc2c(c1C#N)CCC(C)C2 (stereo unspecified) | 91* | 46* | 114% | -8% | ?
COc1cc2oc(=O)cc(-c3ccc(-c4sccc4C=O)cc3)c2c(OC)c1OC | i | 10 | . | . | .
COc1cccc(C2C(C(=O)c3cccs3)=C(O)C(=O)N2CCCn2ccnc2)c1OC (stereo unspecified) | -4 | -1 | 17% | 12% | .
CC(C)NC(=O)CCn1c(=S)oc2ccccc21 | -10 | -4 | 9% | . | ?
CC(=O)N1CCN(CC(=O)Nc2c(Cl)cc(Cl)cc2Cl)CC1 | 13 | 6 | 16% | -5% | -2%[5.75 µM]
COc1ccccc1N1CCN(S(=O)(=O)CCNC(=O)C2CCCCC2)CC1 | . | . | -6% | . | 2%
Cc1ccccc1NCCNc1ccccc1C | -1 | 9 | . | -21% | -15%
